The nature of assay [1]: Validation of Assay for Modulators of Lamin A Splicing (AID 1459; active = well fitted curve in the direction sought with a large enough effect in the signal ratio; the % refers to the signal ratio;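 also: cells exposed to compound for two days before reading; 0% is about no effect; ratio rise marks activators and ratio drop marks inhibitors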). The method in brief:
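Splicing correction is reported by an EGFP-containing lamin A minigene in stably transfected S3 HeLa cells, while DsRed2 controls for viability and nonspecific signal. Cells are exposed to compounds for 48 hrs before the GFP over RFP ratio is taken.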

The target in assay [2] is DNA repair nuclease/redox regulator APEX1 (Homo sapiens) (UniProt P27695). Put plainly: qHTS Validation Assay for Inhibitors of the Human Apurinic/apyrimidinic Endonuclease 1 (APE1) (AID 1705;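 also: TAMRA fluorescence gain over two minutes as APE1 cuts a quenched THF abasic duplex; % is scaled to controls: 0 for no effect and ±100 for the full control effect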). The method in brief: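 Endonuclease activity of human APE1 is followed as dequenching when the enzyme incises a tetrahydrofuran abasic site in a short duplex labelled 5'-TAMRA/3'-BHQ-2 (50 nM final), after 15 min enzyme–compound preincubation at room temperature.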
Sequence of DNA repair nuclease/redox regulator APEX1 (Homo sapiens) (P27695 whole entry, looked up): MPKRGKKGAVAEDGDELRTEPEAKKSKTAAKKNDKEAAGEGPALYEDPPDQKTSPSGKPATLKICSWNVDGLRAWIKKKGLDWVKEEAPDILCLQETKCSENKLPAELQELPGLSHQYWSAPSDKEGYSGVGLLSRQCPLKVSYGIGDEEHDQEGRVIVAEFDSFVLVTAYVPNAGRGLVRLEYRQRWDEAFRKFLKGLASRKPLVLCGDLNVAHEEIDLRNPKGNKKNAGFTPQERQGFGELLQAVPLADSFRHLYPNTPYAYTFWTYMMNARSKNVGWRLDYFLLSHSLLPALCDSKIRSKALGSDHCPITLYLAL

Assay [3] is described as follows: Counterscreen for APE1 Inhibitors: Fluorescent Dye Displacement Validation Assay (AID 1707).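 Also: plate controls were ThO with dsDNA and no compound for no effect and ThO without dsDNA for full effect.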 The method in brief: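 Counterscreen flags promiscuous DNA binders: compounds displacing ThO from duplex DNA (abasic THF site, 50 nM) reduce 540 nm emission (480 nm excitation). ThO 250 nM final; Tris-HCl pH 7.5 with NaCl, MgCl2 and Tween-20.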
The target in assay [4] is Endonuclease 4 (Escherichia coli (strain K12)) (UniProt P0A6C1). Description: Counterscreen for APE1 Inhibitors: qHTS Validation Assay for Inhibitors of Endonuclease IV (AID 1708). Also: % is scaled to controls: 0 for no effect and ±100 for the full control effect. The method in brief:
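Conditions: 2 nM enzyme, 50 nM TAMRA/BHQ-2 substrate, pH 7.5 Tris buffer with 2 mM MgCl2, RT. Compound preincubation 15 min; readout three fluorescence reads 60 s apart, third-minus-first.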

Assay [5] is described as follows: qHTS for differential inhibitors of proliferation of Plasmodium falciparum line D10 (AID 1877).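 Also: parasites grown with compound for 72 h before DNA staining; plate controls were vehicle wells for no effect and reference inhibitor wells for full effect.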
The target of assay [6] is Ferritin light chain (Equus caballus) (UniProt P02791). Put plainly: qHTS Validation Assay for Identification of Novel General Anesthetics (AID 2323). Also: % is scaled to controls: 0 for no effect and ±100 for the full control effect. The method in brief:
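Apoferritin from horse spleen (10 uM) was mixed with 1-aminoanthracene at 50% saturation in PBS, then compounds were added. After 10 min at room temperature, fluorescence was read (ex 380 nm, em 535 nm) and normalized to free-probe and complex controls.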

In assay [7] the target is ATP-dependent DNA helicase Q1 (Homo sapiens) (UniProt P46063). Description: qHTS Validation Assay for Inhibitors of RecQ-Like Dna Helicase 1 (RECQ1) (AID 2353).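 Also: plate controls were DMSO vehicle for no effect and enzyme-free control for full effect.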 The method in brief:
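RECQ1T1 50 nM; forked duplex (20 bp + 30-nt ss tails) 200 nM, ATP 2 mM final; pH 8.0, 2 mM MgCl2, 2.5 ug/ml poly(dI-dC); 15 min compound preincubation; discontinuous kinetic read over 2 h at RT.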

A short description of assay [8]: Validation screen for inhibitors of Lassa infection (AID 463096; calls by dose curve; also: % is scaled to controls: 0 for no effect and ±100 for the full control effect).
Assay [9] in a line: Quantitative high throughput screen for delayed death inhibitors of the malarial parasite plastid, 96 hour incubation (AID 488745).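 Also: luciferase-expressing P. falciparum in erythrocytes at 2% hematocrit and 0.1% parasitemia; % is scaled to controls: 0 for no effect and ±100 for the full control effect; nearly all actives have a fitted effect of over 70% in size.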 The method in brief:
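Readout is firefly luciferase luminescence from an integrated reporter in P. falciparum; lower signal marks inhibited growth. Cultures at 2% hematocrit and 0.1% parasitemia were treated with compound across two generations (96 h, 37 C, 5% CO2).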

Assay [10] deals with M-phase phosphoprotein 8 (Homo sapiens) (UniProt Q99549). Description: qHTS Validation Assay for Inhibitors for MPP8 Chromodomain Interactions with Methylated Histone Tails (AID 488949).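 Also: AlphaScreen signal from MPP8 chromodomain bound to biotinylated H3K9me3 peptide; top concentration of the series differs between compounds; % is scaled to controls: 0 for no effect and ±100 for the full control effect; nearly all actives have a fitted effect of over 55% in size.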 The method in brief:
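Disruption of the preformed MPP8–trimethyl-H3K9 peptide complex (both 50 nM, 30 min, RT) is measured after 30 min compound exposure, using AlphaScreen proximity beads; aurintricarboxylic acid titration serves as plate control.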

The target in assay [11] is Transient receptor potential cation channel subfamily V member 1 (Homo sapiens) (UniProt Q8NER1). Put plainly: HTS Assay for Compounds that Act as Enhancers of the Vanilloid Receptor 1 (AID 488979). Also: 0% is about no effect. The method in brief:
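TRPV1 cells loaded with Fluo-8 calcium dye; compound added and Ca2+ signal (ex 480/em 520 nm) followed 3 min, then capsaicin at EC20 added and read 2 more min to detect enhancement.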

Assay [12] addresses Thyrotropin receptor (Homo sapiens) (UniProt P16473). Description: qHTS Assay for Antagonists of the Thyroid Stimulating Hormone Receptor (AID 488980). Also: 0% is about no effect. The method in brief:
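Cells expressing human TSHR (HEK293) are dispensed in HBSS/HEPES containing 70 uM RO 20-1724, compound is added, then TSH at EC80 (4 nM final). Antibody in lysis buffer follows, 30 minutes at room temperature before HTRF detection.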

Assay [13] concerns the target Galactokinase (Homo sapiens) (UniProt P51570). Description: qHTS Validation Assay for Inhibitors of Human Galactokinase (GALK) (AID 493189). Also: 0% is about no effect. The method in brief:
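Compounds were pin-transferred into ATP buffer, then GALK-galactose mix was added (final 5 nM enzyme, 100 uM galactose, 35 uM ATP). After 1 h at room temperature, remaining ATP was measured luminescently.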

Assay [14] is described as follows: Validation screen for small molecules that induce DNA re-replication in SW480 colon adenocarcinoma cells (AID 504364). Also: 0% is about no effect. The method in brief:
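Image-based qHTS: compounds were incubated with SW480 cells for 48 hr, nuclei stained with Hoechst, and per-nucleus fluorescence intensity scanned to flag cells with excess DNA content.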

The nature of assay [15]: qHTS Assay for Lipid Storage Modulators (AID 1519; calls by dose curve). The settings on record: Drosophila S3 cells, BODIPY lipid droplet/cell ratio, laser cytometry, cells loaded with oleic acid; for activity change, negative = inhibition: at 57.5 µM (top of the series). The method in brief:
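Cells seeded at 5,000 per well were treated with compounds over a concentration series and loaded with oleic acid (400 uM, as added). Lipid droplet fluorescence (488 nm excitation, 500-530 nm channel) was read by laser-scanning cytometry and normalized to 20 uM Triacsin C.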

Assay [16] in a line: Primary qHTS for inhibitors of SARS-S pseudo-typed particle cell entry (AID 1479145; calls by dose curve; also: nearly all actives have a fitted effect of over 45% in size). Conditions: outcome: dose series up to 57.1 µM unless noted.
The nature of assay [17]: Primary qHTS for Huh7 cytotoxicity: counterscreen for inhibitors of MERS-S pseudotyped particle cell entry (AID 1479147; calls by dose curve). The settings on record: outcome: dose series up to 57.1 µM unless noted.
Assay [18] can be described thus: Primary qHTS for inhibitors of MERS-S pseudo-typed particle cell entry (AID 1479149; calls by dose curve; also: nearly all actives have a fitted effect of over 60% in size). Conditions: outcome: dose series up to 57.1 µM unless noted.
A short description of assay [19]: Primary qHTS for Vero E6 cytotoxicity: counterscreen for inhibitors of SARS-S pseudo-typed particle cell entry (AID 1479150; calls by dose curve). Conditions: outcome: dose series up to 57.1 µM unless noted.
The nature of assay [20]: Cytotoxicity counterscreen for inhibitors of SARS-CoV-2 cell entry (AID 1645845; calls by dose curve; also: nearly all actives have a fitted effect of over 50% in size). The settings on record: outcome: dose series up to 57.1 µM unless noted. The method in brief:
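Counterscreen run in the same HEK293-ACE2 line as the pseudotyped-particle entry assay, without particles. Viability after 48 h at 37 C was read as ATP luminescence, scaled between cell-containing and cell-free wells.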

Setting [21] is: measured here: cell count channel max response.
The mark [22] stands for this setting: measured here: lipid channel max response.

10 compounds from PubChem BioAssay (NCATS) can be followed below.

SMILES strings stand for the structures. Records with an inconclusive call do not appear. Activity calls are given as the source filed them. Unless noted, calls follow the shape of the dose curve; as a rule, active = well fitted curve in the direction sought with a large enough effect; inconclusive = small, poorly fitted or top-dose-only effect, or another doubt; inactive = no such curve, though single readings can be large; an effect the other way counts as inactive or inconclusive.

Sequence of Galactokinase (Homo sapiens) (P51570 whole entry, looked up): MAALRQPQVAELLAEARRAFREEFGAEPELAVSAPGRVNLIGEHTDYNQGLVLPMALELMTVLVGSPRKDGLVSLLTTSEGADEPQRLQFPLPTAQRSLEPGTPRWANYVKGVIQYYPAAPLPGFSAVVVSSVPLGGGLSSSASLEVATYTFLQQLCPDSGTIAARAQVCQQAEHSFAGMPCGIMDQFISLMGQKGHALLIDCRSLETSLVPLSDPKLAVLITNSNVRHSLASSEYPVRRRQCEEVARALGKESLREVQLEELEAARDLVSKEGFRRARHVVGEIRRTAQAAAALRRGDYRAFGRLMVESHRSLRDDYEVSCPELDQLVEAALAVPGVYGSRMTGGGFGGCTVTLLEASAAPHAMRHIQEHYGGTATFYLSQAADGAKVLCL
Sequence of Ferritin light chain (Equus caballus) (P02791 2-175 limits assumed): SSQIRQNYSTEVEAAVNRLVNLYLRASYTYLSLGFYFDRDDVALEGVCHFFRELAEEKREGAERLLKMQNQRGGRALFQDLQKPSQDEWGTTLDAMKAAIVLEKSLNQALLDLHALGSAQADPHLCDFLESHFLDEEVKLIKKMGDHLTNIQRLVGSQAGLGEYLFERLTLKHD
Sequence of ATP-dependent DNA helicase Q1 (Homo sapiens) (P46063 whole entry, looked up): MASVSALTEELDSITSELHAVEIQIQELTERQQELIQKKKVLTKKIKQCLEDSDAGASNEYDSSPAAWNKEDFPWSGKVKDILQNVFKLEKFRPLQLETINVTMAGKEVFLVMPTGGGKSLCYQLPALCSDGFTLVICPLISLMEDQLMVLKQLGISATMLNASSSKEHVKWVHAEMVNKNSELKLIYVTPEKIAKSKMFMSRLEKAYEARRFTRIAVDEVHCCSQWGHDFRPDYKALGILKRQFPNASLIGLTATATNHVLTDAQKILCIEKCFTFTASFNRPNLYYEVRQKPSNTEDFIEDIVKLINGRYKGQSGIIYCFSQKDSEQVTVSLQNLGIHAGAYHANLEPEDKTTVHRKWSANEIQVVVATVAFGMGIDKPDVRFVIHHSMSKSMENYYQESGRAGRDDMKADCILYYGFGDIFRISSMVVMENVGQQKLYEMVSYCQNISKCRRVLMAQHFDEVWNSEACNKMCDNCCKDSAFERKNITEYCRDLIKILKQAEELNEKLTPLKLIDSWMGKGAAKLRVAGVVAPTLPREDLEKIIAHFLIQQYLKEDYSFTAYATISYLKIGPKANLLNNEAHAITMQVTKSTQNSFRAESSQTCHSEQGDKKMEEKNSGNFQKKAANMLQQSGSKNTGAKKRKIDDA
Sequence of M-phase phosphoprotein 8 (Homo sapiens) (Q99549 whole entry, looked up): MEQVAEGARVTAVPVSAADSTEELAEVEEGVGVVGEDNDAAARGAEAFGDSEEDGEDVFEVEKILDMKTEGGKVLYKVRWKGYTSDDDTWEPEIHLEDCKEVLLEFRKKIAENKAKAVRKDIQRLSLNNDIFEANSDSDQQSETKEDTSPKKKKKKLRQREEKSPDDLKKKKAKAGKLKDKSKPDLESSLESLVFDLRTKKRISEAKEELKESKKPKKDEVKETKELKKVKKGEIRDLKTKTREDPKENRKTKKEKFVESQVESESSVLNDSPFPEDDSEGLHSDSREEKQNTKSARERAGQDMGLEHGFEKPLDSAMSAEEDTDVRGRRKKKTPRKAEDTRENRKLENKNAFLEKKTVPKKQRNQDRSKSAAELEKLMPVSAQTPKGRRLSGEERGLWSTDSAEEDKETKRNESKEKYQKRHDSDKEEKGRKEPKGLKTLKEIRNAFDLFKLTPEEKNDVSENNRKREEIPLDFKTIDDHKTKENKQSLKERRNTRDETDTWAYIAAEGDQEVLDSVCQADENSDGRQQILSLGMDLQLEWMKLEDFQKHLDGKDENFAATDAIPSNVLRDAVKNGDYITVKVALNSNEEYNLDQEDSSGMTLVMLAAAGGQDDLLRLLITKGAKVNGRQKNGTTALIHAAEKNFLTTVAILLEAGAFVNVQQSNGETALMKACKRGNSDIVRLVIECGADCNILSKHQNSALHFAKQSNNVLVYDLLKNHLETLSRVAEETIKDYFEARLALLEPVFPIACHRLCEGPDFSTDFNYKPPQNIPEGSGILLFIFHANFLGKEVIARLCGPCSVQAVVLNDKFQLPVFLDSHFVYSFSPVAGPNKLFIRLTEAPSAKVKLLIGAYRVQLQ
Sequence of Thyrotropin receptor (Homo sapiens) (P16473 whole entry, looked up): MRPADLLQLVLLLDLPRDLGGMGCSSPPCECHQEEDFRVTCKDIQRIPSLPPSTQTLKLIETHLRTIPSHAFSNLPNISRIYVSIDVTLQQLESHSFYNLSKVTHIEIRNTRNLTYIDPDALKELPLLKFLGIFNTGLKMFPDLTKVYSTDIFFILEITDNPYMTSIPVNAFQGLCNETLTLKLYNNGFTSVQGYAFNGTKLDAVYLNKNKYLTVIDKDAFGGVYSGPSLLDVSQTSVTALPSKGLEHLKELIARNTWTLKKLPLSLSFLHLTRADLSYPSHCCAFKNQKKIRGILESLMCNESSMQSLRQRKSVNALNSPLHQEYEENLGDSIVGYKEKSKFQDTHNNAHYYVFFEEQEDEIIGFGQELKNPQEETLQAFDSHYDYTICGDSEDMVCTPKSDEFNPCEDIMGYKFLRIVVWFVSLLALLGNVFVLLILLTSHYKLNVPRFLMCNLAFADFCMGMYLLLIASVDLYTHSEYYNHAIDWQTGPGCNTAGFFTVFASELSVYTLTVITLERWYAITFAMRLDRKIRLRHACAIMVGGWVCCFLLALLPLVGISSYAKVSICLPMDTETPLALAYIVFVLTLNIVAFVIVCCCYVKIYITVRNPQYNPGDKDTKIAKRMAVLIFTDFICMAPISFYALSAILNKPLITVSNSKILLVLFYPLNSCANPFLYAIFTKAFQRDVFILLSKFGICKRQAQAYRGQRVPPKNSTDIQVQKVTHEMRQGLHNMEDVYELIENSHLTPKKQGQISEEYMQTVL
Sequence of Transient receptor potential cation channel subfamily V member 1 (Homo sapiens) (Q8NER1 whole entry, looked up): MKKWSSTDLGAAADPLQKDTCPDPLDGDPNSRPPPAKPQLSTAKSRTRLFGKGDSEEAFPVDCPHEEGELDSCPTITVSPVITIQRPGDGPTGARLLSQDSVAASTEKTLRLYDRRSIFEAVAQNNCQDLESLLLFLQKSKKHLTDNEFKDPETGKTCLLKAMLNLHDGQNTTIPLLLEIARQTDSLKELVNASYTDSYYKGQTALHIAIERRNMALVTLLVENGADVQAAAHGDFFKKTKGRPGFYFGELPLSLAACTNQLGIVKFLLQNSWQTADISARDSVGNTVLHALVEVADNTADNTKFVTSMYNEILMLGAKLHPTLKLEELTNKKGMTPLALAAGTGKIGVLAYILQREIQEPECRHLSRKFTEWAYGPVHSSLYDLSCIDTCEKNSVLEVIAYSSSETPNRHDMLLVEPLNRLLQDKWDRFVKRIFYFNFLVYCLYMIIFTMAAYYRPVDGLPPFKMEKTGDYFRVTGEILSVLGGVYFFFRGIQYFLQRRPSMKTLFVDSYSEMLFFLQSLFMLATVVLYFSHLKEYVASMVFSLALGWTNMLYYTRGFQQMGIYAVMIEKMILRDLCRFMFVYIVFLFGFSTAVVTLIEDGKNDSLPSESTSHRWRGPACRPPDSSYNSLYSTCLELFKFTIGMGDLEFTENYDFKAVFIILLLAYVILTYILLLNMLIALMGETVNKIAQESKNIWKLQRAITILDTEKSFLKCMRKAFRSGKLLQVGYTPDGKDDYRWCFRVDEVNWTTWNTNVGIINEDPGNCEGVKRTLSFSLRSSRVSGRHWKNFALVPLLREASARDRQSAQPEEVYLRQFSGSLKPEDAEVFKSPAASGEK

In the case of `CCCN1CCC[C@@H](c2cccc(C#N)c2)C1`, the call in assay [1], in assay [3], in assay [7], in assay [11], in assay [12] and in assay [13] was inactive. The result in assay [14] was inactive. In addition, the Potency entry in [2], in [4], in assay [5], in assay [6], in assay [8] and in [9] was “inactive” in each case. In addition, the Potency result in assay [10] is “inactive”.
Take `CCC(CO)NC(=O)[C@@H]1C=C2c3cccc4[nH]cc(c34)C[C@H]2N(C)C1` (stereo not given in full): the call in assay [1], in assay [3], in assay [7], in [11], in assay [12] and in assay [13] was inactive. Besides, the compound was classed as inactive in assay [14]. Further, the activity change, negative = inhibition in assay [15] was 0.713% (inactive). Further, the max response in assay [15] (setting [21]) was -10.2%; in [15] (setting [22]) it was -11.2%. The Potency result in assay [6], in assay [8] and in [10] was “inactive” in each case.
On to `NC(Cn1ccc(=O)[nH]c1=O)C(=O)O` (stereo not given), for which the call in assay [1], in assay [3], in assay [7], in assay [11], in [12] and in [13] was inactive. The outcome in [14] was inactive. Moreover, the activity change, negative = inhibition in assay [15] was -1.49% (inactive). The max response is -18.2% in assay [15] (setting [21]) and -23.6% in assay [15] (setting [22]). Moreover, the Potency entry in assay [2], in assay [4], in assay [5], in assay [6], in assay [8] and in assay [9] was “inactive” throughout. In assay [10], the Potency entry was “inactive”.
Regarding `CC12CCC3C(CCC4=C(O)C(=O)CCC43C)C1CCC2=O` (stereo not given), the compound was classed as inactive in assay [1], in assay [3], in assay [7], in [11], in assay [13] and in assay [14]. Moreover, the Potency result in assay [2], in assay [4], in assay [5], in assay [6], in assay [8] and in assay [9] was “inactive” in each case. Moreover, the Potency entry in [10] is “inactive”.
For the compound `O=C(O)CCSC[C@H]1O[C@@H]2O[C@H]3[C@H](O)[C@@H](O)[C@@H](O[C@H]4[C@H](O)[C@@H](O)[C@@H](O[C@H]5[C@H](O)[C@@H](O)[C@@H](O[C@H]6[C@H](O)[C@@H](O)[C@@H](O[C@H]7[C@H](O)[C@@H](O)[C@@H](O[C@H]8[C@H](O)[C@@H](O)[C@@H](O[C@H]9[C@H](O)[C@@H](O)[C@@H](O[C@H]1[C@H](O)[C@H]2O)O[C@@H]9CSCCC(=O)O)O[C@@H]8CSCCC(=O)O)O[C@@H]7CSCCC(=O)O)O[C@@H]6CSCCC(=O)O)O[C@@H]5CSCCC(=O)O)O[C@@H]4CSCCC(=O)O)O[C@@H]3CSCCC(=O)O`, the Potency result in [16], in assay [17], in assay [18], in assay [19] and in assay [20] was “inactive” in each case.
In the case of `CC1=CC(O)CC(C)(C)C1/C=C/C(C)=C/C=C/C(C)=C/C=C/C=C(C)/C=C/C=C(C)/C=C/C1=C(C)CC(O)CC1(C)C` (stereo not given), the Potency result in assay [16], in assay [17], in [18], in assay [19] and in [20] was “inactive” each time.
Regarding `CCOC(=O)C=C(C)C=CC[C@@H](C)CCCC(C)C`, the Potency result in assay [16], in assay [17], in assay [18], in [19] and in [20] was “inactive” in each case.
Turning to `CC(C)(C)c1ccc(CN2CCN(C(c3ccccc3)c3ccc(Cl)cc3)CC2)cc1` (stereo not given), the Potency entry in assay [16], in assay [17], in assay [18] and in [19] was “inactive” throughout.
`CCCCCCCCCCCCCC(=O)OCC(COP(=O)([O-])OCC[N+](C)(C)C)OC(=O)CCCCCCCCCCCCC` (stereo not given): the Potency entry in assay [16], in assay [17], in assay [18], in [19] and in assay [20] was “inactive” throughout.
Regarding `COC(=O)N[C@H](C(=O)N1CCC[C@H]1c1ncc(-c2ccc3c(c2)O[C@@H](c2ccccc2)n2c-3cc3cc(-c4cnc([C@@H]5CCCN5C(=O)[C@@H](NC(=O)OC)C(C)C)[nH]4)ccc32)[nH]1)C(C)C`, the Potency entry in assay [16], in [17], in [18] and in assay [19] was “inactive” in each case.
